From PMC4336329 (PLoS ONE, 2015)
The whole screen tested about 310,000 compounds, of which about 2,200 (0.71%) showed an effect of 50% or more. Effects have a minus sign here. Shown is part of a subset that was picked to be rich in strong results.

The compounds below were run against human ether-à-go-go-related gene (hERG) potassium channel (human, UniProt Q12809) (assay: primary screen, population patch clamp on CHO cells stably expressing hERG; higher = less effect of the substance).
Sequence of human ether-à-go-go-related gene (hERG) potassium channel (Q12809 whole entry, looked up): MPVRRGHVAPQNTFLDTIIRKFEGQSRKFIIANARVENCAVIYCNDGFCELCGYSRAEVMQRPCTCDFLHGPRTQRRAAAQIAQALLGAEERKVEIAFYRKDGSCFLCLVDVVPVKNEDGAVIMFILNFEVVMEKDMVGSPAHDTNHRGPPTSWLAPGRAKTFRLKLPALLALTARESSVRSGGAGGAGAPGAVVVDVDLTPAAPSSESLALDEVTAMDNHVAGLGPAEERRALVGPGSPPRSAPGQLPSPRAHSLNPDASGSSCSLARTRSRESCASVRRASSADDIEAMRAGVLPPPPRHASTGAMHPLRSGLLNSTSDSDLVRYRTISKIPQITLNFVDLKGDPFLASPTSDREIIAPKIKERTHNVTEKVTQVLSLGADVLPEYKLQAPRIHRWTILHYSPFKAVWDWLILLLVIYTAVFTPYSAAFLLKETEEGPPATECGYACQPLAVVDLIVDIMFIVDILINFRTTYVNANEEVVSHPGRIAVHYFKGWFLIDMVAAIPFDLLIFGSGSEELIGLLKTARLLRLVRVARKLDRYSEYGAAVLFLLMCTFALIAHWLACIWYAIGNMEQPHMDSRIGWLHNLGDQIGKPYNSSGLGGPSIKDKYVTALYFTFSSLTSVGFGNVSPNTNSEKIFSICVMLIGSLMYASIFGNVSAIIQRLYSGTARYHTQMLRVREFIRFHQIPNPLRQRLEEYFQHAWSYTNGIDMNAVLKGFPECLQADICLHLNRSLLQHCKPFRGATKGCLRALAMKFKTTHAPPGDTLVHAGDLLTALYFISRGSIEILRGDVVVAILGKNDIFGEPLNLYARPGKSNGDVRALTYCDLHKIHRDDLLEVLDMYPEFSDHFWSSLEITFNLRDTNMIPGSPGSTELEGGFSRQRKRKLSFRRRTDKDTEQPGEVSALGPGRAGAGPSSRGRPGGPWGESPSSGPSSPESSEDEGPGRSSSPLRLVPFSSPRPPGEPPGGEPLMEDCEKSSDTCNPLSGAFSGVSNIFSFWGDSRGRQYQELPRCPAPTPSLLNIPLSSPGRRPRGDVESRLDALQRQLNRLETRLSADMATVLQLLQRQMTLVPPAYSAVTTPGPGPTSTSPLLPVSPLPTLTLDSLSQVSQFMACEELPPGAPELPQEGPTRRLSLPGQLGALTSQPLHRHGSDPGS

SMILES	hERG current change (%, negative = inhibition) at 1uM [%]
C=C(C)COc1ccc(-c2nc(N)ncc2Oc2ccc(OC)cc2)c(O)c1	-5.45
Fc1ccc(-n2cc(CNCCc3ccncc3)c(-c3ccccc3Cl)n2)cc1	-3.18
COc1cc(CN(C)CC2CCCN(CCc3cccc(C(F)(F)F)c3)C2)ccc1O (centres unmarked)	2.96
O=C(c1ccc2c(c1)OCCO2)N1CCN(c2ccc([N+](=O)[O-])cc2)CC1	1.16
O=c1[nH]c(CN2CCN(S(=O)(=O)/C=C/c3ccccc3)CC2)nc2ccccc12	-18.2
COc1cc(NC(=O)C/C(C)=N/NC(=O)C(=O)NC2CCCCC2)c(OC)cc1Cl	-66.8
O=C(c1ccc2c(=O)n(Cc3ccc(Cl)cc3)c(=S)[nH]c2c1)N1CCCC1	17
Cc1cccn2c(=O)c(C=Nc3ccccc3)c(NCCO)nc12	6
CC(C)CCN1CCN(Cc2cccn2-c2cccnc2)CC1CCO (centres unmarked)	-9.84
Cl.O=C(COc1ccc(Br)cc1CNCCc1ccccc1)NCc1ccccc1	-11.5
COCCN(CC1CCCN(C2Cc3ccccc3C2)C1)C(=O)CCSC (centres unmarked)	-4.27
CC(C)(C)OC(=O)N[C@@H](Cc1ccccc1)c1nnc(S(=O)(=O)Cc2ccccc2)o1	5.19
COCCCNC(=O)c1cc2c(=O)n(C)c3ccccc3c2n1C	-8.02
CSc1ccccc1C(=O)N1CCN(S(=O)(=O)c2sc(C(=O)O)c(C)c2C(=O)O)CC1	0.019
Cc1ccc(-c2csc(N(CCCN3CCOCC3)C(=O)c3ccco3)n2)cc1.Cl	-4.11
CCOC(=O)C1C(=O)CC(C)(O)C(C(=O)OCC)C1c1ccc(OC)cc1 (centres unmarked)	-0.912
COc1ccc(-n2cc(CNC3CCC(O)CC3)c(-c3cccc(F)c3)n2)cc1 (centres unmarked)	4.86
CCOC(=O)CSc1nc2ccccc2c(=O)n1CC1CCCC1	-63.8
O=c1c2ccccc2ncn1-c1ccc2c(c1)OCCO2	2.75
CN(C)CCCN(C(=O)COc1ccccc1)c1nc2c(F)cccc2s1.Cl	-55.8
O=C(NCc1ccco1)/C(=C/c1ccc([N+](=O)[O-])cc1)NC(=O)c1ccco1	-50.4
c1ccc(CSc2ccc3nnc(-c4ccccn4)n3n2)cc1	-26.6

SMILES	hERG current change (%, negative = inhibition) at 1uM [%]
Cc1ccc(CN2CCN(Cc3cc4ccccc4o3)CC2CCO)cc1 (centres unmarked)	-12.5
O=C(CN(Cc1ccccc1)S(=O)(=O)c1ccc(F)cc1)NCc1cccnc1	-31.9
O=C(Nc1ccccc1)C1CCCN1/C=C/C(=O)C(F)(F)F (centres unmarked)	2.92
Cc1cc(C)c(CN2CCC(n3nccc3NC(=O)C3CCCC3)CC2)cc1C	-26.4
Cc1ccc2cc(CN(CCN3CCCC3)C(=O)Nc3ccc(F)cc3)c(=O)[nH]c2c1C	-8.93
COc1ccc(CCN(C)CC(O)c2ccccc2)cc1OC.O=C(O)C(=O)O (centres unmarked)	1.76
CC1CCC(NC(=O)Cn2c3c(c(-c4ccccc4Cl)cc2=O)CCC3)CC1 (centres unmarked)	9.99
Cc1ccc(S(=O)(=O)N(CC(O)CN2CCCCC2)c2ccccc2)cc1.Cl (centres unmarked)	-60.5
CN1C(CC(=O)c2ccccc2)CCCC1CC(O)c1ccccc1 (centres unmarked)	-55.2
Cc1c(C(=O)N2CCN(c3ccc([N+](=O)[O-])cc3)CC2)oc2ccccc12	-12.9
O=C(C1CC(=O)N(c2ccccc2)C1)N1CCN(c2ccc(F)cc2)CC1 (centres unmarked)	-8.63
COCCNc1c2c(nc3c(-c4ccccc4)c(C)nn13)CCCC2	5.77
Cc1cc(C)nc(/N=C(\N)N(Cc2ccccc2)Cc2ccccc2)n1	-31.2
S=c1[nH]nc(-c2ccc(Cl)cc2)n1-c1ccc(Cl)cc1	9.56
CCN(Cc1nc2ccccc2c(=O)[nH]1)Cc1cc(=O)oc2cc(OC)ccc12	-25.6
Brc1ccc2c(c1)OCCOCCOCCOCCOCCO2	-78.6
O=C(c1cccc(C(F)(F)F)c1)N1CCCC1	8.42
COc1ccc(N2CCN(C(=O)CC34CC5CC(CC(C5)C3)C4)CC2)c([N+](=O)[O-])c1	10.3
COc1ccc(CNC(=O)c2cc3c(=O)n4ccccc4nc3n(Cc3cccnc3)c2=N)cc1	-32.6
CC1CCC(N2CCN(c3ccc([N+](=O)[O-])cc3)CC2)CC1 (centres unmarked)	-67.8
CCn1c(=O)c(C(=O)NCCc2ccc(OC)c(OC)c2)c(O)c2ccccc21	8.62
O=C(Nc1ccc2c(c1)OCO2)C1CC(=O)N(CCc2ccccc2)C1 (centres unmarked)	4.44

SMILES	hERG current change (%, negative = inhibition) at 1uM [%]
CCCc1[nH]n(-c2nc3ccccc3s2)c(=O)c1C=NCC(C)C	6.14
Cc1cc(C)n(CCCN2CCC(C(=O)Nc3cccc(-c4cccc(F)c4)c3)CC2)n1	-59.9
CC[n+]1c(/C=C/C=C/N(C(C)=O)c2ccccc2)sc2cc(OC)ccc21.[I-]	7.77
CCOc1ccc(N2CC(=O)N/C2=N\c2nc(C)cc(C)n2)cc1	-2.01
COc1ccccc1-n1c(/C=C/c2ccc(O)cc2)nc2ccccc2c1=O	13
CC1CC(C)(C)NC(=S)N1CCCC(=O)N1CCN(c2ccc(F)cc2)CC1 (centres unmarked)	-4.06
CCOC(=O)c1ccc(NCc2cccnc2)cc1	8.24
COC(=O)C1=C(N)Oc2cc(C)[nH]c(=O)c2C1c1ccccc1OC (centres unmarked)	9.49
COc1ccccc1Nc1nc(N)nc(CN2CCN(Cc3ccc4c(c3)OCO4)CC2)n1	-79.8
COc1ccc(CC(=O)Nc2c(C(=O)N3CCN(c4ccccc4)CC3)oc3ccccc23)cc1OC	-8.82
O=C(c1nc2ccccn2c1CN1CCN(c2ccccc2O)CC1)N1CCCC1	26
Cc1cc([N+](=O)[O-])ccc1NC(=O)CN1CCN(Cc2ccccc2)CC1	-73.7
CC(C(=O)O)N1CCCCC1.Cl (centres unmarked)	-4.62
CNC(=O)CC1C(=O)N(c2ccc(Cl)cc2)C(=S)N1CCc1ccc(OC)c(OC)c1 (centres unmarked)	10.1
CC(=O)Nc1ccc(N2CCC(C)CC2)c([N+](=O)[O-])c1	7.46
CS(=O)(=O)NNC(=O)CN1C(=O)C2C3C=CC(C3)C2C1=O (centres unmarked)	22.9
CN(C)Cc1c(O)ccc2occ(C(=O)c3ccccc3)c12	-16.4
CCOC(=O)c1cnc2ccc(C(=O)OC)cc2c1NCCc1ccc(OC)c(OC)c1	0.861
COc1ccc(-n2cc(CNC3CCOCC3)c(-c3cccc(F)c3)n2)cc1	-1.28
CC1(C(=O)O)COC(c2ccc([N+](=O)[O-])cc2)OC1 (centres unmarked)	2.26
Cc1cccc(OCC(=O)Nc2ccc3c(c2)nc(CN2CCCCC2)n3C)c1.Cl	-3.37
CN(C)CCCN(C(=O)c1ccco1)c1nc2ccc(Cl)cc2s1.Cl	-14.7

SMILES	hERG current change (%, negative = inhibition) at 1uM [%]
CCCCN(C)C(=O)C1CCN(CCCc2ccccc2)CC1.O=C(O)C(=O)O	-73.6
CCn1ccnc1CN1CCCC(C(=O)c2cccc(C(F)(F)F)c2)C1 (centres unmarked)	1.55
Cc1ccc(S(=O)(=O)N(C)C)cc1NC(=O)COC(=O)C1CCN(S(=O)(=O)c2cccs2)CC1	-58.4
Cc1ccc(-n2c(C)cc(C(=O)CSc3nnc4ccccn34)c2C)cc1	0.977
C=CCc1ccc(OCC(O)CN2CCN(c3ccccc3OC)CC2)c(OC)c1.Cl (centres unmarked)	8.86
CCN1/C(=C/C=C/c2oc3ccc(-c4ccccc4)cc3[n+]2CC)Oc2ccc(-c3ccccc3)cc21.CCOS(=O)(=O)[O-]	-2.56
O=C(c1cccn2c(=O)c3ccccc3nc12)N1CCN(Cc2ccc3c(c2)OCO3)CC1	-54.4
O=C(Cn1c(C(=O)N2CCN(C3CCCC3)CC2)cc2sccc21)c1ccccc1	-51
CSCCC1NC(=O)N(CC(=O)Nc2cc(C)on2)C1=O (centres unmarked)	9.03
O=C(CN1C(=O)CCC1=O)Nc1nc(-c2nc3ccccc3s2)cs1	-4.37
CC[n+]1c(/C=C/Nc2ccccc2)oc2ccccc21.[I-]	-64.9
Cc1occc1-c1nnc(SCC(=O)Nc2nccs2)n1Cc1ccco1	3.28
COc1ccc(C(=O)N/N=C/c2cc(Br)ccc2O)cc1OC	14.7
COc1ccc(C[C@H]2CN3C(=NC[C@@H]3Cc3ccccc3)N2CCNC(=O)c2ccc(C)c(Br)c2)cc1	-16.7
CC(NC(=O)c1cc2c(=O)n3ccccc3nc2n(CC2CCCO2)c1=N)c1ccccc1 (centres unmarked)	-72.3
COc1ccc(-c2[nH]ncc2CN2CCC(C(=O)c3ccc(F)cc3)CC2)cc1	-70.5
O=C(Cc1c(F)cccc1Cl)OCN1C(=O)c2ccccc2C1=O	17.4
CCOC(=O)c1oc2ccccc2c1NC(=O)c1cccs1	0.447
CC(C)Oc1cccc(C(=O)C2CCCN(C(=O)CCc3cnn(C)c3)C2)c1 (centres unmarked)	10.7
Cc1ccc(N(CC(O)CN2CCCCC2)S(=O)(=O)c2ccc(C)cc2)cc1 (centres unmarked)	12.8
